Data on four compounds can be found in PubChem BioAssay.

Results filed as inconclusive are left out. Activity calls are given as the source filed them.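 Rule for the calls, unless noted: active = binding below the plate cutoff, the plate median minus 3 SD, with a reading above zero; inconclusive = below the plate cutoff but reading exactly zero; inactive = the rest.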

Test [1] is described as follows: yeast TOR pathway RPL19A-GFP modulators, primary screen, cell-based, S. cerevisiae, multiplex flow cytometry (AID 1862; in the data active = percent of DMSO control GFP below about 86%;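 note: lower values mimic rapamycin by blocking the RPL19A rise seen in DMSO cells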). To be noted: S. cerevisiae RPL19A-GFP strain, flow cytometry fluorescence, 3 h; at 10 µM; stronger effect = lower value.
A short description of test [2]: modulators of MEP2-GFP levels in yeast, primary screen, S. cerevisiae, multiplex flow cytometry (AID 1867;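 active = GFP response, as percent of the DMSO control, above the screen-wide mean plus 3 SD, about 139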;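 note: median GFP channel fluorescence of barcode-gated MEP2-GFP cells measured by flow cytometry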). To be noted: S. cerevisiae MEP2-GFP strain, 3 h, at 10 µM, stronger effect = higher value, 100% means same as DMSO wells.
Test [3] can be described thus: modulators of CIT2-GFP expression in yeast, primary screen, S. cerevisiae, GFP fusion, multiplex flow cytometry (AID 1870;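 active = percent response above a set limit, the screen-wide mean plus 3 SD, cut at about 130% in these data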;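 note: barcoded CIT2-GFP strain pooled with four other GFP strains with rapamycin as positive control; median GFP fluorescence per well over plate mean of DMSO wells so 100% = DMSO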). As to conditions: 3 h, at 10 µM, stronger effect = higher value.
Test [4] is described as follows: modulators of LAP4-GFP expression in yeast, primary screen, S. cerevisiae, multiplex flow cytometry (AID 1873;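 active = GFP signal, as percent of the solvent control, above the screen mean plus 3 SD, about 149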). To be noted: 3 h, at 10 µM, stronger effect = higher value.
Test [5] in a line: modulators of AGP1-GFP expression in yeast TOR pathway, primary screen, cell-based, multiplex flow cytometry, S. cerevisiae (AID 1887;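 active = GFP signal above the screen-wide mean plus 3 SD, that is over about 124.5% of the solvent control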;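 note: AGP1-GFP fusion strain of S. cerevisiae within a five-strain barcoded multiplex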). To be noted: 3 h, at 10 µM, stronger effect = higher value.
The nature of test [6]: inhibitors of CD8+ T cell-vesicle binding, pilot screen, LFA-1/ICAM-1 modulator project, MLPCN validation set, flow cytometry (AID 2523;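 active = response below a set limit, under 55% cells CD8-positive and vesicle-bound, and CD8 cells' 90th-percentile brightness under 279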;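 for vesicle binding response: mean PE anti-B7-1 fluorescence of CD8+ cells relative to row control; 100% = QL9-loaded vesicles with DMSO vehicle in the same plate row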). To be noted: 2C mouse CD8+ T cells, at 7 µM, stronger effect = lower value; double positive events: measured here: CD8+/vesicle+ event percentage.
Test [7] has as its target Integrin beta-1 (Homo sapiens) + Integrin alpha-4 (Homo sapiens) (UniProt P13612+P05556). In words: inhibition of HUTS-21 binding to VLA-4, pilot screen, VLA-4 allosteric modulator project, U937 cells, HUTS-21 mAb, flow cytometry, validation set (AID 2674;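 active = inhibition above 50%, about 3 SD of the validation set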;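 note: antibody binding induced by the VLA-4 ligand LDV present at three times its Kd; 0% = LDV ligand with antibody and no compound and 100% = antibody without LDV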). As to conditions: HUTS-21 LIBS mAb binding, at 6.7 µM, stronger effect = higher value, binding induced by LDV ligand.
A short description of test [8]: superoxide lowering in aged yeast cells, pilot screen, validation compound set (AID 2706;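 active = superoxide response below 65% of plate, a cut near 3 SD across the whole screen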;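 note: yeast exposed to compound for one week at 30 degrees C before staining; 100% = mean of all compound wells on the same plate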). As to conditions: S. cerevisiae aging, superoxide DHE fluorescence; at 10 µM, stronger effect = lower value.
The target of test [9] is Beta-adrenergic receptor kinase 1 (Homo sapiens) (UniProt P25098). In words: GRK2 binders displacing RNA aptamer, biochemical, validation, human GRK2, bead flow cytometry (AID 488806;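 active = aptamer binding inhibition above 30%, about 3 SD of noise from non-fluorescent compounds; inactive = inhibition at or below 30%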). To be noted: bead-bound GRK2, FAM-aptamer displacement, at 10 µM, stronger effect = higher value.
Chain of Beta-adrenergic receptor kinase 1 (Homo sapiens) (P25098 whole entry, looked up): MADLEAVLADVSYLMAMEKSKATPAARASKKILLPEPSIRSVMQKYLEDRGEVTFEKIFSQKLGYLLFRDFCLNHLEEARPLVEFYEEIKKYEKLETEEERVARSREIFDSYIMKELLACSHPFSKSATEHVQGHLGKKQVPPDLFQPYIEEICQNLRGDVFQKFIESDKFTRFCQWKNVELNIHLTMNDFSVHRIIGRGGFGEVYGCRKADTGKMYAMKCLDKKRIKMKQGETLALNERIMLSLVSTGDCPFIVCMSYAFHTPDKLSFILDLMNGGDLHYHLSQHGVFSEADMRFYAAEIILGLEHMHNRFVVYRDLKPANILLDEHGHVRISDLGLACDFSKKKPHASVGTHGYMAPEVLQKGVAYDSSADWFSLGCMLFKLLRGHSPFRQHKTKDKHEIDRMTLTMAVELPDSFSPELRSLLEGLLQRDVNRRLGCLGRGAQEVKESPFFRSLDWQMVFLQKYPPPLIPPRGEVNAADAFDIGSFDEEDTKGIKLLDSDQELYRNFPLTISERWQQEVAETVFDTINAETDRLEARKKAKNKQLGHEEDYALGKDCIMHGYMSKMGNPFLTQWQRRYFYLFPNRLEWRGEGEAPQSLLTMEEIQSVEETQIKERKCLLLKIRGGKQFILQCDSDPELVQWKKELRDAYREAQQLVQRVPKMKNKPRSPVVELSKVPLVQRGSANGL
In test [10] the target is AP-2 complex subunit beta (Homo sapiens) (UniProt P63010). In words: inhibitors of arrestin peptide binding to AP2, pilot screen, biochemical, validation set, GST-AP2 beads, flow cytometry (AID 504541;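 active = inhibition above 54%, about 3 SD of non-fluorescent compounds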;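 note: AP2 carries R879A mutation and is captured from E. coli lysate; bead-bound FITC arrestin peptide fluorescence measuring arrestin peptide binding to AP2; 0% = DMSO wells and 100% = excess unlabeled arrestin peptide control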). As to conditions: FITC arrestin peptide, at 10 µM, stronger effect = higher value, AP2 beta2 appendage fragment, R879A mutant.
Chain of AP-2 complex subunit beta (Homo sapiens) (P63010 whole entry, looked up, the tested form may be a part, one chain of several): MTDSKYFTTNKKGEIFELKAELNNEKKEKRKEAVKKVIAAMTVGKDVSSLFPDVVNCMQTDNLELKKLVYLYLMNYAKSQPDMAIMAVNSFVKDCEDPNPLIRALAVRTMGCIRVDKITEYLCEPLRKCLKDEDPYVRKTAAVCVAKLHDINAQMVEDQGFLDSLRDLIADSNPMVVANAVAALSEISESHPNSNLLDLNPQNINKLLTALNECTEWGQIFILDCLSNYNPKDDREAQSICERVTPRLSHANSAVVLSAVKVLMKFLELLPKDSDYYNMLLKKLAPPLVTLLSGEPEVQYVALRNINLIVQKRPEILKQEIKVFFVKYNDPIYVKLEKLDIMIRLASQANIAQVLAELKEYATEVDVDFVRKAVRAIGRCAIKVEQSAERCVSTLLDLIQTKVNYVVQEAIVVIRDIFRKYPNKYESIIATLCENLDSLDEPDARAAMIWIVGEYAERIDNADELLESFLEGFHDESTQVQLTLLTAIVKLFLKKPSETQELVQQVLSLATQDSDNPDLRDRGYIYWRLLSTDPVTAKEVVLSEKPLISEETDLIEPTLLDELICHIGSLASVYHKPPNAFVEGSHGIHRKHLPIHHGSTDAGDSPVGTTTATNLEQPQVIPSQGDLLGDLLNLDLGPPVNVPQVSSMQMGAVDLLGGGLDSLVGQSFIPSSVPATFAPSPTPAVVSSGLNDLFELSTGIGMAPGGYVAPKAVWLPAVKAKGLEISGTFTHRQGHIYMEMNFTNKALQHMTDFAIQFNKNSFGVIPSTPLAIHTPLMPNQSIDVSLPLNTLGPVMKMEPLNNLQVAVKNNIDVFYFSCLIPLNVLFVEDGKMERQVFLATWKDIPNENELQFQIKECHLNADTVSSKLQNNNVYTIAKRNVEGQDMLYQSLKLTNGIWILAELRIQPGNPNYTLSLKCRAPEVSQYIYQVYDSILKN
A short description of test [11]: yeast V-ATPase proton transport modulators, S. cerevisiae, pHLuorin, HTS validation (AID 504600; in the data active = response above about 15%;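 note: plate controls were DMSO for no effect and reference compound for full effect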). As to conditions: S. cerevisiae pHLuorin cytosolic pH, at 10 µM, stronger effect = higher value.
Test [12] relates to anti-desmoglein-3 scFv antibody binding to human DSG3. Briefly: inhibitors of anti-DSG3 scFv binding to DSG3, pilot screen, biochemical, validation compound set, bead-based, flow cytometry (AID 588368).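 Note: signal is the median channel fluorescence of bead-bound GFP antibody.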 As to conditions: Protein G beads, DSG3-Fc, scFv-GFP binding, at 10 µM, stronger effect = lower value.
Test [13] in a line: inhibitors of fungal efflux pumps CDR1, CDR2, MDR1, pilot screen, validation compound set, multiplex, phenotypic (AID 588506;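 active = efflux inhibition above 0.42, the validation set average plus 4 SD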;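 note: Nile Red retained in cells so higher fluorescence means more efflux inhibition; 0 = negative control wells and 1 = enniatin B 25 µM full block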). As to conditions: S. cerevisiae pump-expressing triplex, Nile Red efflux flow cytometry; at 10 µM; stronger effect = higher value; the pumps come from Candida albicans.
Test [14] deals with ATP-binding cassette sub-family B member 6 (Homo sapiens) (UniProt Q9NP58). Briefly: ABCB6 transporter inhibitors, pilot screen, K562-ABCB6 cells, flow cytometry, validation set (AID 588550;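 active = inhibition above the screen-wide mean plus 3 SD, about 51%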;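 note: 0% = DMSO wells and 100% = benzethonium chloride 70 µM positive control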). To be noted: K562-ABCB6 porphyrin accumulation, 1 h, at 10 µM, stronger effect = higher value.
Chain of ATP-binding cassette sub-family B member 6 (Homo sapiens) (Q9NP58 whole entry, looked up): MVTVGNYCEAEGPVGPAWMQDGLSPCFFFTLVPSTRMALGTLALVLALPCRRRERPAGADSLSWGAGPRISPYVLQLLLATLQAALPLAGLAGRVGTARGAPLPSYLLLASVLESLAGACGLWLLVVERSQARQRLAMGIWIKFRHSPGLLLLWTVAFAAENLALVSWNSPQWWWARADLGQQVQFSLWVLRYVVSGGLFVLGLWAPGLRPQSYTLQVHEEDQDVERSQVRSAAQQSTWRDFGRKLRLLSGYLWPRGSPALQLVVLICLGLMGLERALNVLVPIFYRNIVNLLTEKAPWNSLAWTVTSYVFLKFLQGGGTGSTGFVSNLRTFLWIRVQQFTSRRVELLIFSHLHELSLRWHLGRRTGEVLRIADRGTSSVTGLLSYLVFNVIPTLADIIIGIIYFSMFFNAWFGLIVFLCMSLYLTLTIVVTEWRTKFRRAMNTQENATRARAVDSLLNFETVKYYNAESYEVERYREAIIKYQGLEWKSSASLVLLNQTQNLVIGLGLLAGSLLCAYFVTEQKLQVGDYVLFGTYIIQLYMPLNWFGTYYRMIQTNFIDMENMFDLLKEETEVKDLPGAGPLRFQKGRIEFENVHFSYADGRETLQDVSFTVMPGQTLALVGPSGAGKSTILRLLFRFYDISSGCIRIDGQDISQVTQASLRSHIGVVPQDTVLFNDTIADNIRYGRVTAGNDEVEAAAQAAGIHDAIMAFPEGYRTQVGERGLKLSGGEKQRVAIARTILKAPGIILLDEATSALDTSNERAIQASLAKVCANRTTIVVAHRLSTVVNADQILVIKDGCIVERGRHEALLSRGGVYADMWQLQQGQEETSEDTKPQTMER
Test [15] can be described thus: promoters of myeloid differentiation in arrested cells, primary screen, cell-based, GFP/MAC1 double positive, flow cytometry, validation set (AID 588685;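 active = differentiation response of at least 50%, scaled between solvent and reference control, from cells with both markers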;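 note: compound exposure lasts four days before antibody staining and flow analysis; 0% = DMSO wells and 100% = 5 µM fulvestrant positive control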). To be noted: ER-HoxA9 marrow cells, stronger effect = higher value, normalized: vehicle 0, fulvestrant 100.

Chain of Integrin beta-1 (Homo sapiens) + Integrin alpha-4 (Homo sapiens) (P05556 whole entry, looked up): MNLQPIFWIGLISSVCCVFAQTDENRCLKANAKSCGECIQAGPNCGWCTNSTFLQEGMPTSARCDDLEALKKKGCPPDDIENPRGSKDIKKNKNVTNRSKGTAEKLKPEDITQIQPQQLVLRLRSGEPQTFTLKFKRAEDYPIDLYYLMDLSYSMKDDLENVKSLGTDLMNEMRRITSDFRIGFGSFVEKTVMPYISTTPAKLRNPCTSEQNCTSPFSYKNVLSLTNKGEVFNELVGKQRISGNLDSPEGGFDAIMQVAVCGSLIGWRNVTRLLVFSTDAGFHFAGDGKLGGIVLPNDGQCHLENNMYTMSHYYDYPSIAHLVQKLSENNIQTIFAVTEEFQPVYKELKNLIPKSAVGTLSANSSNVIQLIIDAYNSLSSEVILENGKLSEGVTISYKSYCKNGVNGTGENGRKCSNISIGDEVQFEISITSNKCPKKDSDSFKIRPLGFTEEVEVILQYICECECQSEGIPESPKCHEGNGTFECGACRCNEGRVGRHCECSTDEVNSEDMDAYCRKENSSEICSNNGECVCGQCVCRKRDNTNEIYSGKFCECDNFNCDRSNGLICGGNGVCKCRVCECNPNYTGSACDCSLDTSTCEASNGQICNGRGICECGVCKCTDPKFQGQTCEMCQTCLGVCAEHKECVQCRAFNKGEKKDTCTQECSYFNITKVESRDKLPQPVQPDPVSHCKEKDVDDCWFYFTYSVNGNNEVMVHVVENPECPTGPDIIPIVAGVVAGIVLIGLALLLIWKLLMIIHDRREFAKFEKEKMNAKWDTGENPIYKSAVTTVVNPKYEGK
Chain of Integrin beta-1 (Homo sapiens) + Integrin alpha-4 (Homo sapiens) (P13612 whole entry, looked up): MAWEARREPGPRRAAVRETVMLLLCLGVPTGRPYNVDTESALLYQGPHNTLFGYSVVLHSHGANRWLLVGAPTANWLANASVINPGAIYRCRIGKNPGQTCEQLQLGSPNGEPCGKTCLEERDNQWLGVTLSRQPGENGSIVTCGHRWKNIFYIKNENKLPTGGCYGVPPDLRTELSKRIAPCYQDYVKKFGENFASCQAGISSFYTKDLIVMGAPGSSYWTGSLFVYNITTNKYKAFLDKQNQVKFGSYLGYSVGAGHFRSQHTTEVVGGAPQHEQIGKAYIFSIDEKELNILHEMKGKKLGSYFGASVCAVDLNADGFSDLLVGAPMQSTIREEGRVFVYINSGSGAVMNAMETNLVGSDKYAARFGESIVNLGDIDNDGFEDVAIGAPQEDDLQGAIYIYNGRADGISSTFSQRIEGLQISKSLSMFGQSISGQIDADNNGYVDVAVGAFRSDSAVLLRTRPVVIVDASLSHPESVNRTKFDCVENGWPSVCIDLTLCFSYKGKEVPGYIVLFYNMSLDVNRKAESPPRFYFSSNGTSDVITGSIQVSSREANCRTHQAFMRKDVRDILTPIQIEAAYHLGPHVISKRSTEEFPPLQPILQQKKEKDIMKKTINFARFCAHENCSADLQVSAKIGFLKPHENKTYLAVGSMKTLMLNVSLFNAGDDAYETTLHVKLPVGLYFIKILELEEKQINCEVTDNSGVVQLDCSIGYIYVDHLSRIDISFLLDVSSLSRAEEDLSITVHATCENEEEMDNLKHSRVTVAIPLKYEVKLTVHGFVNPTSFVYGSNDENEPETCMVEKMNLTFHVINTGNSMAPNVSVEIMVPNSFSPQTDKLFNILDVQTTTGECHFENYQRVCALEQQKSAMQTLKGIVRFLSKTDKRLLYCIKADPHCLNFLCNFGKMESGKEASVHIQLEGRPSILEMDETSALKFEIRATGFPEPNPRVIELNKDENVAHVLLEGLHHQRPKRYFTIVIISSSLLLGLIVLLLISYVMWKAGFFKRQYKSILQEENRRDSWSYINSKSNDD

With `COC(=O)c1ccc(=O)n(Cc2ccco2)c1`, in test [1], the percent of DMSO control GFP was 94.7% (inactive). Besides, the values for the GFP response vs DMSO in test [2] and in test [4] were 92.8% (inactive) and 92.3% (inactive), respectively. The percent response of DMSO control in test [3] was 97.9% (inactive). Also, the GFP response, % of DMSO in [5] was 96.9% (inactive). For the same compound, in [6], the double positive events was 58.2%. Further, in [6], the vesicle binding response was 166% (inactive). Moreover, the results for the inhibition in [7], in [10] and in test [14] were -6.77% (inactive), -1.44% (inactive) and 12% (inactive), respectively. Moreover, the superoxide response (% of plate) in test [8] was 86.5% (inactive). In test [9], the aptamer binding inhibition was -2% (inactive). Also, the response in [11] was -0.2% (inactive). In addition, in [12], the binding (% of control) was 94.6% (inactive). Moreover, the efflux inhibition (fraction of control) in [13] is -0.16 (inactive). In addition, in [15], the differentiation response is -8.27% (inactive).
As to `COc1cc(C2CC(=O)NC3=C2C(=O)CC(C)(C)C3)ccc1O` (centres undefined), the percent of DMSO control GFP in [1] was 99.6% (inactive). The GFP response vs DMSO in test [2] was 99.9% (inactive); in [4] it was 100% (inactive). In addition, the percent response of DMSO control in [3] was 105% (inactive). Moreover, the GFP response, % of DMSO in test [5] is 103% (inactive). Further, in [6], the double positive events was 61.3%. Also, the vesicle binding response in [6] is 141% (inactive). In addition, the inhibition in test [7] was 11.9% (inactive); in test [10], 22.3% (inactive); in [14], 4% (inactive). The superoxide response (% of plate) in test [8] was 98.7% (inactive). For the same compound, the aptamer binding inhibition in test [9] is 4% (inactive). For the same compound, in test [11], the response was -2.29% (inactive). The binding (% of control) in test [12] was 96.5% (inactive). The efflux inhibition (fraction of control) in [13] is -0.09 (inactive). For the same compound, the differentiation response in test [15] is 0% (inactive).
With `C[C@H]1C[C@H]2[C@@H]3CCC4=CC(=O)C=C[C@]4(C)[C@@]3(Cl)[C@@H](O)C[C@]2(C)[C@@]1(O)C(=O)CO`, the percent of DMSO control GFP in [1] is 101% (inactive). The GFP response vs DMSO in test [2] and in test [4] was 103% (inactive) throughout. For the same compound, in [3], the percent response of DMSO control is 106% (inactive). Also, the GFP response, % of DMSO in [5] was 98.8% (inactive). The same compound showed a double positive events in test [6] of 53.7%. Further, the vesicle binding response in test [6] is 190% (inactive). In addition, the inhibition in [7] was 4.42% (inactive); in [10], -8.65% (inactive); in test [14], 6% (inactive). Further, the superoxide response (% of plate) in test [8] was 85.2% (inactive). In addition, the aptamer binding inhibition in test [9] is 2% (inactive). Besides, in test [11], the response is 4.84% (inactive). Also, in test [12], the binding (% of control) is 96.9% (inactive). Moreover, the efflux inhibition (fraction of control) in test [13] is -0.24 (inactive). In [15], the differentiation response is -9.89% (inactive).
For the compound `COc1ccc2c(c1)C(=O)CC(c1ccccc1F)O2` (centres undefined), in test [1], the percent of DMSO control GFP is 95.8% (inactive). Moreover, the GFP response vs DMSO is 103% (inactive) in test [2] and 92.3% (inactive) in [4]. In addition, in test [3], the percent response of DMSO control was 93.9% (inactive). The GFP response, % of DMSO in [5] was 87% (inactive). Besides, the double positive events in [6] amounted to 62%. Further, in test [6], the vesicle binding response is 135% (inactive). The inhibition was 10% (inactive) in [7], 21.8% (inactive) in test [10] and -46% (inactive) in test [14]. Besides, the superoxide response (% of plate) in test [8] is 97% (inactive). The aptamer binding inhibition in test [9] was 0% (inactive). Moreover, the response in test [11] is -0.49% (inactive). The binding (% of control) in test [12] is 94.1% (inactive). Besides, in [13], the efflux inhibition (fraction of control) was 0.44 (active). In addition, the differentiation response in test [15] was -11.5% (inactive).
